# Compound activity deposited in PubChem BioAssay by several laboratories.
# Most compounds without a hit are left out; they make up all but 22% or so of the library.
# Measles CPE = protection of cells from measles virus. Measles virus-infected cells, CPE protection, absorbance. AID 841. protection (pct of control), % at 4 µM. 140,000 compounds, 1.5% hits; in the data active = protection mostly above about 24%, no sharp cut-off; inactive = mostly below about 26%
# CYP2C19 inh = inhibitors of human CYP2C19 | CYP2C19 Supersomes, luciferin-H EGE luminescence, 30 min | P33261 | 96,000 compounds, 21% hits | inhibition, % at 5 µM;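 active = CYP2C19 inhibition above a set limit at 5 µM in the primary screen, cut at about 50% in these data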
# Target sequence (P33261 whole entry, looked up): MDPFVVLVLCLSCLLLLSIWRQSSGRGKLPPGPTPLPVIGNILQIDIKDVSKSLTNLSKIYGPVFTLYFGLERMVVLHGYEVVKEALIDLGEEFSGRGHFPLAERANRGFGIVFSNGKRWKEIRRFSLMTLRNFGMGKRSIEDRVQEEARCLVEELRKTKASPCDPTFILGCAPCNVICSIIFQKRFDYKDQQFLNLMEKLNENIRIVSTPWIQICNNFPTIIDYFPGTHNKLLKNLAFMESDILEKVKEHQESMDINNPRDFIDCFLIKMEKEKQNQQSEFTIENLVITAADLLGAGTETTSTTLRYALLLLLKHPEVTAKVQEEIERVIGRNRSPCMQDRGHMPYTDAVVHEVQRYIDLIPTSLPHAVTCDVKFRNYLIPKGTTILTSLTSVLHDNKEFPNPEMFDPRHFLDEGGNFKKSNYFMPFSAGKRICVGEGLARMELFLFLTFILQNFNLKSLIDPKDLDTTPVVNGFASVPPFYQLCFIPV
# CYP2C19 act = cytochrome P450 2C19 (human) activation. P33261. recombinant CYP2C19, luciferin-H EGE luminescence; active compounds read high; 0 = fully inhibited enzyme, 1 = untreated enzyme. activation factor at 5 µM. 96,000 tested, under 10 active;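 active = activation factor of at least 2 at 5 µM in the primary screen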
# CYP2C9 activ = CYP2C9 (human) activation | recombinant CYP2C9, luciferin-H conversion, luminescence; active compounds read high; factor 1 = untreated enzyme, 0 = blocked | activation factor at 5 µM | 96,000 compounds, 1.4% hits;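 active = activation factor of 2 or more for CYP2C9 at a 5 µM dose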
# CYP2C9 inh = human CYP2C9 inhibition. P11712. inhibition, % at 5 µM. 96,000 compounds, 20% hits. AID 777. CYP2C9 Supersomes, luciferin-H conversion, luminescence;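 active = blocking of liver enzyme CYP2C9 beyond about 50% at 5 µM, limit read from the data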
# Hits are given with their value; 0 = inactive; - = not tested or not shown.
SMILES,Measles CPE,CYP2C19 inh,CYP2C19 act,CYP2C9 activ,CYP2C9 inh
O=C(NCC1(N2CCOCC2)CCCCC1)c1ccc(Cl)c(S(=O)(=O)NCc2ccco2)c1,0,53,0,0,71
COc1cc(/C=N/N(C)c2ccccc2)cc(Cl)c1O,0,52.2,0,0,58.0
O=c1cc(CSc2nnc(-c3cccs3)n2Cc2ccccc2)nc2sc3ccccc3n12,0,93,0,0,95
CCN(CC(=O)NC1CCCCCC1)S(=O)(=O)c1ccccc1,0,0,0,0,0
Cc1ccc(Cn2ccc(=O)c(OCc3c(Cl)cccc3Cl)c2C)cc1,0,65.0,0,0,0
CCN(CC)S(=O)(=O)c1ccc(OC)c(NC(=S)Nc2cccc(C)c2)c1,0,-,-,-,-
CCOc1ccccc1NC1c2ccccc2C(=O)N1Cc1ccco1 (centres undefined),0,63,0,0,0
Fc1ccc(COc2ccc(Br)cc2CNCc2ccncc2)cc1,0,99.4,0,0,89.4
COc1cc(NS(=O)(=O)c2cccc3nsnc23)cc(OC)c1,0,93,0,0,0
O=C(NCCc1csc(-c2cccnc2)n1)c1cccs1,0,-,-,-,-
Cc1ccccc1Nc1nc(-c2sc(NC(=O)c3ccc([N+](=O)[O-])cc3)nc2C)cs1,0,52,0,0,0
CC(C)(CNC(=O)c1sc2cc(F)ccc2c1Cl)N1CCOCC1,0,-,-,-,-
CC(C)n1nnnc1SCC(=O)NCc1ccc2c(c1)OCO2,0,0,0,0,0
CCc1cc2c(nc1CC)CCN(CC/C(C)=N/O[C@@H](C)c1cc(-c3c(C)cc(C)cc3C)no1)C2,25,-,-,-,-
COc1ccc(NC2=Nc3cccc4cccc2c34)cc1,0,-,-,-,-
CCN(C(=O)c1ccc(C(C)(C)C)cc1)c1nnc(Cn2nnc3ccccc32)s1,0,0,0,0,51.8
COc1ccc(N(C(=O)c2ccc(Cl)cc2)C2=CC3CCC(C2)N3C)cc1 (centres undefined),0,0,0,0,0
CC1CCCN(Cc2nc3c(c(=O)n(C)c(=O)n3C)n2CCc2ccccc2)C1 (centres undefined),0,0,0,0,0
O=C(CSc1nnc(C2CC2)n1-c1ccccc1)Nc1ccc(N2CCOCC2)cc1,39,0,0,0,0
O=C(CCN1C(=O)c2ccccc2C1=O)NCc1ccco1,0,0,0,0,0
COc1ccc(OC)c(NC(=O)CCC(=O)Nc2nnc(C(F)(F)F)s2)c1,0,0,0,0,74
